Screens (PubChem)
Shown is part of a subset that was picked to be rich in hits.
Methyltransferases – Primary Screen for Target Class Profiling of Small Molecule Inhibitors of Methyltransferases; purified enzyme, MTase-Glo SAH luminescence; stronger effect = lower value; calls only at 40 µM; 25,000 tested, 3.9% active; call rule not given here
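Each enzyme was assayed with SAM and its substrate. SAH formation detected by MTase-Glo luminescence; single-point 40 uM screen[…].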
* hit, by the source's call; i = inactive; + = active, no number; ! = not confirmed by another sample. On the % scale 0 is the no-effect control and ±100 the full control effect.

SMILES	Methyltransferases
CCCN1C(=O)c2c(C(=O)NCc3ccc(OC(C)C)cc3)ncn2CC1(C)C(=O)NCc1ccc(C)cc1 (configuration not stated)	i
COc1c2c(c(C)c3c1C(=O)OC3)O[C@@]1(C)C[C@@H](O)[C@]34O[C@](OC)(CC[C@]3(C)[C@H]1C2)OC4(C)C	i
CC(=O)OC(C)C(C)(O)C(=O)O[C@@H]1CC[C@]2(C)CC(=O)C(=C(C)C)C[C@H]2[C@]1(C)OC(C)=O (some centres not stated)	i
CC(C)CNC(=O)c1ccc2c(=O)n(Cc3ccccc3)c3nn(Cc4ccccc4F)c(=O)n3c2c1	i
c1ccc(Nc2cc3c(cn2)NCCN(Cc2cccs2)C3)cc1	i
CC(C)CCNC(=O)C1(C)Cn2c(c(-n3cccc3)c3ccccc32)C(=O)N1Cc1ccco1 (configuration not stated)	i
COc1cccc(OC)c1-c1nc(C(=O)N[C@@H](CC(C)C)C(=O)O)cn1-c1ccnc2cc(Cl)ccc12	i
C[C@@H](OC(=O)/C=C/c1ccc(O)cc1)C1=C[C@]2(C=C[C@@H]3C(C(=O)O)=CO[C@@H](O[C@@H]4O[C@H](CO[C@@H]5O[C@H](CO)[C@@H](O)[C@H](O)[C@H]5O)[C@@H](O)[C@H](O)[C@H]4O)[C@@H]32)OC1=O	i
O=C(O)CCc1ccc(NCc2cccc(Oc3ccccc3)c2)cc1	i
Cc1ccccc1Sc1ccc(/C=C2\SC(=S)NC2=O)cc1[N+](=O)[O-]	+
COc1ccc(CN2C(=O)c3cc(-c4cccs4)nn3CC2(C)C(=O)NC2CCCCCC2)cc1 (configuration not stated)	i
CCCn1c(=O)c2ccc(C(=O)NC3CCCCC3)cc2n2c(=O)n(CC(=O)c3cccc(OC)c3)nc12	i
CCN(CC)CCCNC(=O)CCc1nnc2n(Cc3ccc(F)cc3)c(=O)c3ccccc3n12	+
COCCNC(=O)CCn1ccc2cc(S(=O)(=O)N3CCCCC3)ccc21	i
Cc1ccc(NC(=O)CSc2nnc3n(Cc4ccc(F)cc4)c(=O)c4ccccc4n23)cc1	i
COc1ccccc1CNC(=O)C1(C)Cn2cnc(C(=O)NCc3cccc(C)c3)c2C(=O)N1C1CC1 (configuration not stated)	i
COc1c2c(c(C)c3c1C(=O)OC3)OC1(C)CC(O)C3(O)C(C)(C)OC(=O)CCC3(C)C1C2 (configuration not stated)	i
CCc1ccccc1N1C(=O)c2cc(-c3ccccc3)nn2CC1(C)C(=O)NCCCOC (configuration not stated)	i
CCC(C)NC(=O)c1ccc2c(=O)n(Cc3ccccc3)c3nn(Cc4ccccc4F)c(=O)n3c2c1 (configuration not stated)	i
CCNc1ncnc2sc3c(c12)CCN(Cc1ccncc1)C3	i
COCCN(C)Cc1ccc(CC2CCN(S(=O)(=O)c3ccccc3)CC2)cc1	i
Cc1cccc(CNC(=O)c2cc3n(n2)CC(C)(C(=O)NCc2ccccc2)N(C)C3=O)c1 (configuration not stated)	i
C=Cc1cc(O)cc2nc(-c3ccc(O)c(F)c3)oc12	+
O=C(NCc1ccc2c(c1)OCO2)c1sc(=S)n2c1[nH]c(=O)c1cc3c(cc12)OCO3	i
C=Cc1ccc(O[C@@H]2O[C@H](CO[C@@H]3O[C@@H](C)[C@H](O)[C@@H](O)[C@H]3O)[C@@H](O)[C@H](O)[C@H]2O)cc1	i
SMILES	Methyltransferases
CN(C)C/C=C/C(=O)Nc1cccc(C(=O)Nc2cccc(Nc3ncc(Cl)c(-c4c[nH]c5ccccc45)n3)c2)c1	+
CC1CCC(NC(=O)C2(C)Cn3c(cc4occc43)C(=O)N2Cc2cccs2)CC1 (configuration not stated)	i
c1cc(N[C@@H]2CCNC2)nc(-c2cnc3ccc(-c4cn[nH]c4)cn23)c1	+
CCc1cc2c(cc3n2CC(C)(C(=O)NC2CCC(C)CC2)N(CCN2CCCCCC2)C3=O)s1 (configuration not stated)	i
CC(C)=CCC/C(C)=C/CO[C@@H]1O[C@H](CO)[C@@H](O)[C@H](O)[C@H]1O	i
CCC(CC)C(c1ccc(Nc2nc3ccccc3s2)cc1)n1cncn1 (configuration not stated)	+
O=C(c1ccc2c(=O)nc3c(-c4ccccc4)n[nH]n3c2c1)N1CCN(c2ccccc2F)CC1	i
COc1cc2c(NC3CCN(C(C)C)CC3)nc(N3CCC(F)(F)CC3)nc2cc1OCCCN1CCCC1	+
c1cc(NCCc2c[nH]c3ccccc23)cc(Nc2ccncc2)c1	+
COc1ccc(CN2C(=O)c3cc4sccc4n3CC2(C)C(=O)NC2CCCCC2)cc1OC (configuration not stated)	i
CCCCOc1ccc2c(-c3ccccc3)cc(=O)oc2c1	i
Fc1ccccc1CN1CCCC2(CCN(c3cnccn3)C2)C1 (configuration not stated)	i
COc1ccc(N2CCN(CCNS(=O)(=O)c3ccc4oc(=O)c5ncn(C)c5c4c3)CC2)cc1	i
COc1ccc(CNC(=O)Cn2nc3n(CC(C)C)c(=O)c4ccccc4n3c2=O)cc1	i
CC(C)(Sc1ccc(CCN(CCCCC2CCCCC2)C(=O)NC2CCCCC2)cc1)C(=O)O	+!
CCCN1C(=O)c2cc(C(=O)NCc3cccc(OC)c3OC)nn2CC1(C)C(=O)NC1CCCC1 (configuration not stated)	i
CC(C)Cn1c(=O)c2ccccc2n2c(=O)n(Cc3ccc(F)cc3)nc12	i
CNCCC(Oc1ccccc1OC)c1ccccc1 (configuration not stated)	i
N#Cc1c(C2CCNCC2)cc(-c2c(O)cccc2OCC2CC2)nc1N	+
CC(C)CCNC(=O)C1(C)Cn2nc(C(=O)NCCc3cccs3)cc2C(=O)N1C (configuration not stated)	i
CN1C(=O)c2cc(C(=O)NCCCN3CCCCC3)nn2CC1(C)C(=O)NC1CCCCCC1 (configuration not stated)	i
CC1(C(=O)NCc2ccccc2)Cn2c(nc3ccccc32)C(=O)N1Cc1ccc(Cl)cc1 (configuration not stated)	i
CN(C)C/C=C/C(=O)Nc1ccc(C(=O)Nc2cccc(Nc3ncc(Cl)c(-c4c[nH]c5ccccc45)n3)c2)cc1	+
Clc1cccc(-c2nnn3c2nc(NCc2ccc4c(c2)OCO4)c2ccccc23)c1	i
Cc1cc2c(cc1C1(c3ccc(C(=O)O)cn3)CC1)C(C)(C)CCC2(C)C	i
SMILES	Methyltransferases
Cc1cccc(Cn2nc3n(CC(C)C)c(=O)c4ccc(C(=O)NC5CCCC5)cc4n3c2=O)c1	i
CCCn1c(=O)c2ccc(C(=O)NC(C)CC)cc2n2c(=O)n(Cc3ccccc3)nc12 (configuration not stated)	i
Clc1ccc(Cn2c(Cc3ccccc3)nc3ccccc32)cc1	+
COc1cccc(NC(=O)CSc2nnc3n(CC(C)C)c(=O)c4cc(F)ccc4n23)c1	i
O=C(CCc1nnc2n(Cc3ccccc3)c(=O)c3ccccc3n12)N1CCN(C2CCCCC2)CC1	i
Cc1ccc(CNC(=O)C2(C)Cc3ccccc3C(=O)N2c2cccc(C)c2)cc1 (configuration not stated)	i
COc1cccc(CN2C(=O)c3cc4sccc4n3CC2(C)C(=O)NC2CCCCC2C)c1 (configuration not stated)	i
Cc1ccc(Cn2c(=O)c3ccc(C(=O)NCC(C)C)cc3n3c(=O)n(C)nc23)cc1	i
